The values that follow come from PubChem BioAssay AID588726 (The Scripps Research Institute Molecular Screening Center, 2011).

The inhibition is the drop in the measured response relative to a control, in per cent.

Screen size: about 360,000 compounds; about 8,200 (2.3%) were called active. This is one part of a sample in which actives are shown more often than they occur. Unmarked numbers belong to inactive results. Cut-off read from the data, not from the text of the source: active = inhibition above about 27%; inactive = the rest.

The target of this experiment is Fructose-bisphosphate aldolase (Mycobacterium tuberculosis (strain ATCC 25618 / H37Rv)) (UniProt P9WQA3). The experiment is described as follows: M. tuberculosis aldolase activity blockers – biochemical, fluorescence, strain H37Rv, primary screen (AID 588726).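 Note: 0% = vehicle and 100% = reference inhibitor.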 Particulars: purified M. tuberculosis FBA, fluorescence read-out, at 1 µM, active compounds read high.
Chain of Fructose-bisphosphate aldolase (Mycobacterium tuberculosis (strain ATCC 25618 / H37Rv)) (P9WQA3 whole entry, looked up): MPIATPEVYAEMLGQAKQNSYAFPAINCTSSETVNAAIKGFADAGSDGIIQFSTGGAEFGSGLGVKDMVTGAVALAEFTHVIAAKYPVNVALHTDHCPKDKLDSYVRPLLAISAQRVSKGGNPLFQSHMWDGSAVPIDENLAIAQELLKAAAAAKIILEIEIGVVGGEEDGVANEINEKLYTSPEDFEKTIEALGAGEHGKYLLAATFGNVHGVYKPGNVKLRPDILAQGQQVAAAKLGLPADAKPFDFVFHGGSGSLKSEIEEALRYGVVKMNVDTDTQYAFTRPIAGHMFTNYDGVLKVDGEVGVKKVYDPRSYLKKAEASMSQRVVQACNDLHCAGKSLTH
`O=C(COC(=O)c1ccc2ncsc2c1)Nc1ccc(Cl)cc1`: the inhibition is 0.06%.
As to `CC(C)c1ccc(S(=O)(=O)N2CCN(C(=O)c3ccc(N4CCCC4)c([N+](=O)[O-])c3)CC2)cc1`, the inhibition is -2.26%.
In the case of `COc1ccc(N2C(=O)C3CCCN3C2c2cccs2)cc1` (configuration not stated) it was 1.46%; in that of `Cc1ccc(C2Nc3ccccc3C(=O)N2CCN2CCNC2=O)cc1` (configuration not stated), 95.6% (active).
With `COc1cc(/C=C/C(=O)O)cc(S(=O)(=O)Nc2ccccc2SC)c1OC` the figure was -0.58%; with `CCOC(=O)c1c(C)[nH]c(C(=O)COc2ccc3c(c2)OCO3)c1C`, 6.18%.
In the case of `O=C(CSc1nnc(-c2ccncc2)n1C1CCCCC1)Nc1ccccc1` it was -1.22%.
Regarding `Cc1nc2nc(COc3ccccc3)[nH]n2c(=O)c1C`, the inhibition is 0.07%.
On to `CCc1ccc(Oc2coc3cc(OC(=O)c4cc5ccccc5oc4=O)ccc3c2=O)cc1`, for which the inhibition is 13.1%.
Take `COc1ccc2[nH]c3nc(SCC(=O)NC4CC4)nnc3c2c1`: the inhibition is -8.79%.
In the case of `c1ccc2cc(CCCc3cc4ccccc4cn3)ncc2c1` it was 5.36%; in that of `COc1ccc(C2(O)C(=O)Nc3ccccc32)cc1` (configuration not stated), 1.93%; in that of `Cc1nc2ccc(NC(=S)N3CCC(C)CC3)cc2nc1C`, 5.9%.
In the case of `Cc1nonc1OCCn1nnnc1N` it was -0.1%; in that of `COc1ccc(CNC(=O)COC(=O)/C=C/c2ccc(S(=O)(=O)N3CCOCC3)cc2)cc1`, -5.75%.
On to `COc1ccc(C(C(=O)NC2CCCC2)N(CCCO)C(=O)Cn2nnc(-c3ccc(C)o3)n2)cc1` (configuration not stated), for which the inhibition was 0.22%.
With `CCCc1cc(=O)oc2c(C)c(OCC(=O)Nc3ccccn3)ccc12` the figure was 14.2%; with `COc1ccc(CCNC(=O)CSc2nc(C)nc3c2oc2ccccc23)cc1OC`, 0.84%.
Take `O=C(NCC1CC1)c1onc(CSc2ccccc2)c1C(=O)NCC1CC1`: the inhibition is 3.54%.
In the case of `COc1ccc(-c2nc3cc(C)ccn3c2NC2CCCCC2)cc1SC1CCCCC1` it was 27.2% (active); in that of `CCOC(=O)c1cccc(NC(=O)CN2C(=O)C3CC=CCC3C2=O)c1` (configuration not stated), -2.2%; in that of `CC(C)C(C(=O)NC1CCCCC1)N(CC1CCCO1)C(=O)CNS(=O)(=O)c1ccc(F)cc1` (configuration not stated), -0.74%.
`Cc1ccc(NC2(C#N)C(=O)Nc3ccccc32)cc1` (configuration not stated): the inhibition was -3.14%.
With `CCOc1ccccc1C1CC(c2ccccc2)Nc2nc(N)nn21` (configuration not stated) the figure was 35.6% (active); with `CCCCc1cc(=O)oc2c(C)c(OCC(=O)N3CCC(C(N)=O)CC3)ccc12`, 13.9%.
In the case of `CN(C)CCCO/N=C(\c1ccccc1)c1ccncc1` it was -1.04%; in that of `COc1ccc2c(c1)c1ncn(Cc3ccccn3)c(=O)c1n2C`, 159% (active); in that of `COc1ccccc1N(CC(=O)NC1CCCC1)C(=O)C1(C)CC(=O)N=C2C=CC(C)=CN21` (configuration not stated), 123% (active).
Turning to `CC/C(C)=N/Nc1nc2sc3c(c2c(=O)[nH]1)CC(C)(C)OC3`, the inhibition is 21.5%.
For `Cc1cc(C)cc(NC(=O)CCN2C(=O)c3ccccc3C2=O)c1`, the inhibition is 0.74%.
In the case of `Cc1cc(NCc2ccco2)n2c(nc3ccccc32)c1C#N` it was 162% (active).
With `O=P(O)(CP(=O)(c1ccccc1)c1ccccc1)c1ccccc1O` the figure was -1.86%.
In the case of `COc1cccc2sc3cc(NCC[C@@H]4CCCN4C)ccc3c(=O)c12`, the inhibition was 40.4% (active).
In the case of `CN1C(=O)c2ccc(NC(=O)c3c(F)c(F)c(F)c(F)c3F)cc2C1=O` it was 37.5% (active); in that of `Cc1ccccc1C(=O)NCCN=C1NS(=O)(=O)c2ccccc21`, 0.52%.
Turning to `Cc1ccccc1Cn1nc(C)c(NC(=O)C(F)(F)F)c1C`, the inhibition is -0.53%.
With `O=C(CCN1CCCCC1)Nc1ccc(F)c(F)c1`, the inhibition was -0.67%.
With `COc1ccccc1CN(C)C(=O)c1cc2ccccc2o1` the figure was 2.4%; with `COc1ccc2[nH]c3c(C)c4cc[n+](C)cc4c(C)c3c2c1`, -3.24%; with `CCC(C)N(C(=O)COC(=O)C1C(C(=O)OC)=C(C)NC(C)=C1C(=O)OC)C1CCS(=O)(=O)C1` (configuration not stated), 74.9% (active).
With `Nc1ccc(-c2nnc(-c3ccc(-c4ccccc4)cc3)o2)cc1` the figure was 62.9% (active).
In the case of `COCC1CCCN(Cc2cn[nH]c2-c2cc3ccccc3o2)C1` (configuration not stated) it was 0.03%; in that of `Cc1csc(/N=C/N(C)C)c1C#N`, -1.13%; in that of `CC(C)NC(=O)Nc1cccc2c1O[C@H](CN(C)S(=O)(=O)c1cccs1)[C@@H](C)CN([C@H](C)CO)C2=O`, 4.46%.
On to `CC(=O)N1CC(=O)N(CC(=O)Nc2ccc(Br)cc2)C1=S`, for which the inhibition is -0.11%.
With `CC(=O)Nc1ccc2nc(NC(=O)CS(=O)(=O)c3ccc(F)cc3)sc2c1` the figure was 1.63%; with `CC(NC(=O)COc1ccc(-c2ccccc2)cc1)C1CCCO1` (configuration not stated), 0.11%; with `COC(=O)c1c(-c2cccs2)csc1NC(=O)CSc1ncnc2sc(C)c(C)c12`, 1.16%.
With `COc1cc(C(F)(F)F)nc2c(Br)c(C(C)(C)C)nn12`, the inhibition was 36.7% (active).
Take `CCCC/C=C/c1cccc2nncn12`: the inhibition was 27.5% (active).
In the case of `COc1ccccc1CN1CC(C(=O)NCCc2cn[nH]c2)CCC1=O` (configuration not stated) it was 3.36%; in that of `O=c1[nH]c(CN2CCOCC2)nc2scc(-c3ccccc3)c12`, -0.65%; in that of `COc1cccc(NC(=O)CC(c2ccc(OC(C)C)cc2)c2ccccc2OC)c1` (configuration not stated), 1.51%.
In the case of `COC(=O)c1cn(C(=O)c2ccc(Cl)cc2)c2ccccc12` it was -0.26%.
With `CCC(C)(C)NC(=O)C(c1cccc(OC)c1OC)N(CC(C)C)C(=O)CCC(=O)Nc1cc(C)on1` (configuration not stated) the figure was -1.74%; with `COc1ccc(NC(=O)/C(N=Nc2cccc(S(=O)(=O)Nc3ccc(SC(F)F)cc3)c2)=C(\C)O)cc1`, -0.31%; with `O=C1CCC(=O)N1CCOP1(=O)COc2ccccc2OC1`, 3.44%.
